Hsp70 act = transcriptional activators of Hsp70; HeLa Hsp70 promoter luciferase reporter, luminescence; scaled: vehicle 0, proteasome-inhibitor control 100%; activation, % at 10 µM; 200,000 compounds, 0.04% hits; AID 1203;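 active means activation above the mean across all tested compounds plus 3 SD, cutoff set per campaign, cut at about 5.5% in these data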
S1P4 ag = human S1P4 receptor agonism; S1P4-expressing cell line, agonist reporter assay; activation, % at 4.98 µM; O95977; 220,000 compounds, 0.35% hits; in the data active means activation above about 11%
Target sequence (O95977 whole entry, looked up): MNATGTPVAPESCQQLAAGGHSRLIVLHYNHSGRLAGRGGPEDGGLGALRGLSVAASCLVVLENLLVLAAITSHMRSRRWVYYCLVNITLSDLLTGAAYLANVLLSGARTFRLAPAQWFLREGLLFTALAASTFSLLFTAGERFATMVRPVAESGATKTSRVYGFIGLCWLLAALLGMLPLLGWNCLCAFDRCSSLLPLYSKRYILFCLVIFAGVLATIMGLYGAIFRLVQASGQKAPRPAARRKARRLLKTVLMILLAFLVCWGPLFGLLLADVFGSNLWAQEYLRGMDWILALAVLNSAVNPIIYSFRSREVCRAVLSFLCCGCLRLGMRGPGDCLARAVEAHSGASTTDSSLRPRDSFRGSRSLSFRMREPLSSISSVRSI
CHOP inh = blocks CHOP induction under ER stress; CHO-K1 CHOP-promoter luciferase, tunicamycin-induced, 15-18 h; inhibition, % at 10 µM; 220,000 compounds, 3.8% hits;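 active means compounds that reduced the stress-induced luciferase reporter signal by more than about 70% of percent inhibition, limit read from the data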
S1P4 antagonist = human S1P4 receptor antagonism | S1P4-expressing cells, antagonist mode, reporter read-out | inhibition, % at 4.98 µM | 220,000 compounds, 0.26% hits; in the data active means inhibition above about 29%
Of the large screens only hits and unclear results are named; the others gave an inactive call. This is a sample that favours compounds with a hit; in the whole collection about 4.2% have one here.

Cc1nc2ccc(NC(=O)CCS(=O)(=O)c3ccccc3)cc2s1	none
COc1ccccc1NC(=O)c1ccc(Br)o1	none
CCOC(=O)N1CCN(C(=O)C(C)(C)Oc2ccc(Cl)cc2)CC1	CHOP inh 83
CCOc1ccc(N(CC(=O)Nc2cccc(F)c2)S(=O)(=O)c2c(C)noc2C)cc1	CHOP inh 71.5
COc1ccc(C2=CC(c3ccc(C)cc3)n3nnnc3N2)cc1 (stereo unspecified)	none
CC(/C=C/c1cccc([N+](=O)[O-])c1)=N/NC(=O)c1cccnc1	none
Cc1ccc(CNc2ncnc3c2cnn3-c2ccccc2)cc1	CHOP inh 95.3
O=C(Nc1cccc(Cl)c1N1CCCC1)c1ccc(Br)o1	CHOP inh 73
CCc1ccc(-c2csc(NC(=O)C3CC(=O)N(c4ccc5c(c4)OCCO5)C3)n2)cc1 (stereo unspecified)	CHOP inh 85
CCOC(=O)CC(=O)c1[nH]c(C)c(C(=O)OCC)c1C	none
CCOc1cccc2cc(-c3csc(NC(=O)CCC(=O)N4CCC(C)CC4)n3)c(=O)oc12	CHOP inh 86.3
COc1ccc(NC(=S)N/N=C2/CCCc3c(C)cc(C)cc32)cc1	CHOP inh 77
CCN1/C(=C2/SC(=S)NC2=O)Sc2ccccc21	none
CCOc1cc(-c2c(C#N)c(N)nc3c2CCc2ccccc2-3)ccc1O	CHOP inh 78.0
O=C1[C@H]2C(c3ccccc3)=NN(c3ccccc3)[C@H]2C(=O)N1c1ccccc1	none
CCOC(=O)c1cc(NC(=O)CC(C)(C)CC(=O)O)ccc1N1CCCCC1	none (no result: Hsp70 act)
CCc1ccc2c(c1)C1(NN=C(c3ccc(C)cc3)S1)C(=O)N2 (stereo unspecified)	CHOP inh 88
O=C(CNC(=S)N(Cc1ccccc1)Cc1ccccc1F)NCc1ccc(Cl)cc1	CHOP inh 78.2
Cc1ccc(C(=O)CSc2nnc3c4ccccc4nc(C(C)(C)C)n23)cc1	CHOP inh 70.1
N#Cc1nc(COc2ccc(Cl)cc2)oc1N1CCCCCC1	CHOP inh 71
Cc1ccc2[nH]c(=O)c(CN(Cc3ccccc3)Cc3nnnn3C3CCCC3)cc2c1	CHOP inh 75.9
O=C(Nc1ccc2c(c1)C(=O)N(CC1CCCO1)C2=O)c1cccc(Br)c1 (stereo unspecified)	CHOP inh 73
Cc1cc(C)c2nc(SCc3ccc([N+](=O)[O-])cc3)nc(C)c2c1	none
COCC(=O)NCCNc1nc2ccc(C)cc2cc1C	none
Cc1cccc(C)c1NC(=O)COC(=O)c1ccc(N2CCCC2)c([N+](=O)[O-])c1	CHOP inh 80.4
CCCc1cc(-c2n[nH]c(=S)n2CC)cs1	none
COCC(=O)NC1CCN(S(=O)(=O)c2ccc(C(=O)O)cc2)CC1	none
Cc1cc(N2CCN(c3ccccc3)CC2)nc(NCc2ccccc2)n1	CHOP inh 87.8
Oc1ccc(N2CCN(c3ncnc4sc(-c5ccccc5)cc34)CC2)cc1	none
CCCSc1nc2c(cnn2-c2ccccc2)c(=O)[nH]1	CHOP inh 79.8
COc1ccc(OCC(=O)Nc2cccc(-c3nc4ccccc4o3)c2)cc1	CHOP inh 75
Cc1noc(C)c1S(=O)(=O)N(CC(=O)Nc1ccc2c(c1)OCO2)c1ccc(C(C)C)cc1	CHOP inh 80.7
COc1cc2c(cc1OC)CN(C(=O)C(C)(C)C)CC2	none
CC(NC(=O)COC(=O)/C=C/c1ccc([N+](=O)[O-])cc1)c1ccccc1 (stereo unspecified)	none
O=C1/C(=C\c2ccc(O)cc2)SC(=S)N1c1cccnc1	CHOP inh 78
O=[N+]([O-])c1cccc(S(=O)(=O)Nc2nc3ccccc3nc2Nc2cccc(S(=O)(=O)N3CCCCC3)c2)c1	CHOP inh 82.4
CC(C)CCN1CCN(Cc2cccs2)CC1CCO (stereo unspecified)	none
CCCCSc1nnc(-c2ccccc2)c2ccccc12	CHOP inh 82.3
CC(NC(=O)C(=O)N/N=C\c1ccc([N+](=O)[O-])cc1)c1ccccc1 (stereo unspecified)	CHOP inh 84
CC1(C)CC(=O)c2cnc(N3CCN(c4ccccc4)CC3)nc2C1	CHOP inh 86.5
O=C(Nc1ccc(C(F)(F)F)cc1)c1cnc(N2CCN(c3ccccn3)CC2)c2ccccc12	CHOP inh 81
CCC(C)C(NC(=O)C1CCC(C)CC1)C(=O)NCc1cccnc1 (stereo unspecified)	none
C#CCOCCOCCOCCNc1nc(N2CCN(C(=O)[C@H](CCC(=O)O)n3cc(C(N)[C@H](C)CC)nn3)CC2)nc(N2CCN(C(=O)[C@H](Cc3ccc(O)cc3)n3cc(C(N)[C@H](C)CC)nn3)CC2)n1 (stereo partly specified)	none
OCCN(Cc1ccccc1)CC(O)COc1ccc(-c2ccccc2)cc1 (stereo unspecified)	CHOP inh 76.1
C/C(=C\C(=O)c1ccc(Br)cc1)NCc1ccc(C)cc1	CHOP inh 77.1
CC(C)C(NC(=O)c1ccccc1)C(=O)NCC(c1ccccc1)N(C)C (stereo unspecified)	none
CCC1C/C(=C/c2ccco2)C(=O)/C(=C/c2ccco2)C1 (stereo unspecified)	CHOP inh 85.6
CC(C)(C)Nc1nc(N2CCCC2)nc(N2CCCC2)n1	CHOP inh 76.8
COc1cccc(C2=NN(C(=O)c3cccs3)C(O)(C(F)(F)F)C2)c1 (stereo unspecified)	CHOP inh 74.5
Fc1cccc2sc(Nc3nc4c(F)cccc4s3)nc12	CHOP inh 87.8
COc1ccc(CCn2c(-n3nc(C)cc3C)nc3c2c(=O)[nH]c(=O)n3C)cc1	none (no result: CHOP inh)
CNC(=O)c1c[nH]n2c(=O)c(Cc3ccccc3F)c(C)nc12	none
Oc1c(I)cc(Cl)c2cccnc12	CHOP inh 85.0
CC(C)c1ccc(NC(=O)c2ccc(Br)o2)cc1	none
O=C(Nc1ccccc1Oc1ccccc1)c1ccc(Br)o1	CHOP inh 86
O=C(CN(Cc1ccccc1)S(=O)(=O)c1ccccc1)N/N=C/c1ccc([N+](=O)[O-])cc1	CHOP inh 96
Cc1oc(-c2ccc(Cl)cc2)nc1CN1CCC(C(=O)N2CCc3ccccc3C2)CC1	CHOP inh 91
C=CCSc1nc(Oc2ccccc2)c2sccc2n1	CHOP inh 72
O=C(CSc1nc2c(cnn2-c2ccccc2)c(=O)[nH]1)c1ccc(Cl)cc1	CHOP inh 91.5
Cc1ccc(CNC(=O)C2CCN(S(=O)(=O)c3ccc4c(c3)OCCCO4)CC2)cc1	none
COc1ccc(-c2nc(-c3ccc(Br)o3)no2)cc1	CHOP inh 76
CCOc1ccc(Cn2nnc(C(=O)Nc3cc(C)cc(C)c3)c2N)cc1	CHOP inh 75
O=C(/C=C/c1ccc([N+](=O)[O-])cc1)Nc1ncc([N+](=O)[O-])s1	CHOP inh 94.2
CC1(C)Cc2c(c(-c3ccco3)nc3sc4c(NCCCO)ncnc4c23)CO1	none (no result: Hsp70 act)
Cc1ccc(NC(=O)/C(C#N)=N/Nc2ccc(C(=O)O)cc2)c(C)c1	none (no result: Hsp70 act)
COc1cccc(NC(=O)c2ccc(NC(=O)C(C)(C)C)cc2)c1	none
COc1ccc(-c2cc(C(=O)NCc3ccc(Cl)cc3)no2)cc1OC	CHOP inh 73.3
CCOc1ccc(S(=O)(=O)N(CC(=O)N/N=C/c2ccc(-c3ccc([N+](=O)[O-])cc3)o2)c2ccccc2)cc1	none
